Reference: the supplement of paper PMC9254222
In all, about 1,100 compounds were measured (“Renilla luciferase signal (cell health) relative to plate median”: median about 0.97, highest 2% from about 1.6 on). The sample holds the highest values, similar compounds and a random draw of the others, so the mix is not that of the screen.

Tested on: HEK293T (UBE3A T485A transfected, BAR Wnt reporter)
Experiment: Renilla luciferase signal (cell health) relative to plate median (fold (linear ratio)); higher = higher Renilla signal
Details: 24 h
Outline: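 HEK293T cells carrying a transfected BAR firefly luciferase Wnt reporter, TK-Renilla and an expression plasmid were exposed to chemicals at 0.01–100 uM for 24 h, with dosing four hours after transfection. Readout used Dual-Glo luciferase. The firefly/Renilla ratio defined Wnt activity and raw Renilla defined cell health, each median-centred per plate. Figures are means of four biological replicates.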

SMILES | Renilla luciferase signal (concentration: 0.01 uM) | Renilla luciferase signal (concentration: 0.1 uM) | Renilla luciferase signal (concentration: 1 uM) | Renilla luciferase signal (concentration: 10 uM) | Renilla luciferase signal (concentration: 100 uM)
COP(=O)(OC)OC=C(Cl)Cl [Dichlorvos] | 1.12 | 0.778 | 0.818 | 0.853 | 0.717
O=C(O)C(F)(F)C(F)(F)C(F)(F)C(F)(F)C(F)(F)C(F)(F)C(F)(F)C(F)(F)C(F)(F)C(F)(F)F [Perfluoroundecanoic acid] |  | 0.861 | 0.837 | 0.868 | 0.248
CN(C)C(=S)[S-].[Na+] [Sodium dimethyldithiocarbamate] |  | 0.974 | 1.07 | 0.874 | 1.06
Nc1c(Cl)c(Cl)nc(C(=O)O)c1Cl [Picloram] | 1.22 | 0.925 | 1.11 | 1.09 | 1.33
[OH][Sn]([c]1ccccc1)([c]1ccccc1)[c]1ccccc1 [Triphenyltin hydroxide] | 0.857 | 0.622 | 0.135 | 0.0103 | 0.0121
FC(F)C(F)(F)OCC(Cn1cncn1)c1ccc(Cl)cc1Cl (stereo not drawn) [Tetraconazole] | 1.01 | 1.09 | 0.957 | 0.997 | 0.0289
N=C(Nc1ccccc1)Nc1ccccc1 [1,3-Diphenylguanidine] |  | 1.03 | 0.989 | 0.895 | 0.887
O=[N+]([O-])c1ccc(Oc2ccc(Cl)cc2Cl)cc1 [Nitrofen] |  | 1.06 | 1.17 | 1.05 | 1.69
CNC(=O)Oc1cccc2c1OC(C)(C)C2 [Carbofuran] |  | 1.05 | 1.01 | 0.953 | 0.523
Cc1cc(Cc2ccc(N)c(C)c2)ccc1N [4,4'-Methylenebis(2-methylaniline)] |  | 1.07 | 1.1 | 0.902 | 0.647
CCC(=O)O[C@H]1CC[C@H]2[C@@H]3CCC4=CC(=O)CC[C@]4(C)[C@H]3CC[C@]12C [Testosterone propionate] |  | 0.869 | 0.772 | 0.878 | 1.11
Oc1ccccc1-c1ccccc1 [2-Phenylphenol] | 1.08 | 1.08 | 0.948 | 1.01 | 0.987
O=C(O)C(Cl)(Cl)Cl [Trichloroacetic acid] |  | 0.932 | 1.09 | 1.11 | 1.35
CCOC(=O)c1ccccc1C(=O)OCC [Diethyl phthalate] |  | 0.834 | 0.893 | 0.976 | 1.05
Clc1ccc(C(c2ccc(Cl)cc2)C(Cl)(Cl)Cl)cc1 |  | 0.841 | 0.863 | 0.92 | 0.995
O=C(O)C(F)(F)C(F)(F)C(F)(F)C(F)(F)C(F)(F)F |  | 0.973 | 0.941 | 0.896 | 0.93
CCC(=O)C(CC(C)N(C)C)(c1ccccc1)c1ccccc1.Cl (centres undefined) [Methadone hydrochloride] |  | 1.01 | 1.01 | 1.07 | 0.142
Clc1ccccc1Cl [1,2-Dichlorobenzene] |  | 1.14 | 0.945 | 1.05 | 1.27
COP(=O)(NC(C)=O)SC (centres undefined) [Acephate] | 0.777 | 0.825 | 0.95 | 1 | 1.52
CCN(CC)N=O [N-Nitrosodiethylamine] |  | 1.02 | 0.957 | 1.07 | 1.08

SMILES | Renilla luciferase signal (concentration: 0.01 uM) | Renilla luciferase signal (concentration: 0.1 uM) | Renilla luciferase signal (concentration: 1 uM) | Renilla luciferase signal (concentration: 10 uM) | Renilla luciferase signal (concentration: 100 uM)
CCOc1ccc(C(C)(C)COCc2cccc(Oc3ccccc3)c2)cc1 [Etofenprox] |  | 1.01 | 1.12 | 0.95 | 1.14
CCCCC(CC)COC(=O)c1ccccc1C(=O)OCC(CC)CCCC (centres undefined) [Di(2-ethylhexyl) phthalate] | 1.26 | 1.13 | 1.01 | 1.11 | 0.496
CN1COCN(Cc2cnc(Cl)s2)C1=N[N+](=O)[O-] [Thiamethoxam] | 1.14 | 1.09 | 1.1 | 0.959 | 2.15
COc1cc(-c2ccc(N)c(OC)c2)ccc1N [3,3'-Dimethoxybenzidine] |  | 0.89 | 0.92 | 0.684 | 0.388
O=Cc1ccco1 [Furfural] |  | 1.24 | 1.36 | 1.2 | 1.45
CCOC(=O)C(C)OC(=O)c1cc(Oc2ccc(C(F)(F)F)cc2Cl)ccc1[N+](=O)[O-] (centres undefined) [Lactofen] | 0.928 | 0.611 | 0.876 | 0.801 | 0.32
Nc1cc(Cl)cc(C(=O)O)c1Cl [Chloramben] |  | 1.02 | 1.02 | 1.18 | 1.64
CCOc1nc(F)cc2nc(S(=O)(=O)Nc3c(Cl)cccc3Cl)nn12 [Diclosulam] | 0.684 | 0.741 | 1.03 | 0.878 | 0.911
CCOP(=S)(OCC)SCn1c(=O)oc2cc(Cl)ccc21 [Phosalone] | 0.915 | 1.15 | 1.1 | 1.11 | 0.931
CC(Cc1ccc(OCC(=O)O)cc1)NCC(O)c1csc(C(F)(F)F)n1 (centres undefined) |  | 0.796 | 0.849 | 0.912 | 1.28
O=C(O)C(F)(F)C(F)(F)C(F)(F)C(F)(F)C(F)(F)C(F)(F)C(F)(F)F | 0.983 | 0.781 | 0.834 | 0.9 | 1.9
CCC1(c2ccccc2)C(=O)N=C([O-])NC1=O.[Na+] (stereo not drawn) [Phenobarbital sodium] |  | 0.831 | 0.817 | 0.777 | 0.914
CCNC(=O)NC(=O)/C(C#N)=N/OC [Cymoxanil] | 1.26 | 1.16 | 1.08 | 1.15 | 2.39
C=CC1(C)OC(=O)N(c2cc(Cl)cc(Cl)c2)C1=O (stereo not drawn) [Vinclozolin] | 1.03 | 0.904 | 1.09 | 1.28 | 2.37
CN=C=S [Methyl isothiocyanate] | 0.842 | 0.902 | 0.962 | 1.06 | 1.71
O=C(O)C1(c2ccc3c(c2)OC[C@H](Cc2ccc(-c4ccccc4)cc2)[C@H]3O)CCCC1 |  | 0.875 | 0.823 | 0.781 | 0.0901
COP(=S)(OC)Oc1nc(Cl)c(Cl)cc1Cl [Chlorpyrifos-methyl] | 1.5 | 1.18 | 1.01 | 1.04 | 0.838
COC(=O)C(C)Oc1ccc(Oc2ccc(Cl)cc2Cl)cc1 (stereo not drawn) [Diclofop-methyl] | 1.01 | 0.869 | 0.732 | 0.936 | 2.15
CCNc1nc(Cl)nc(NC(C)C)n1 [Atrazine] | 0.72 | 0.693 | 0.877 | 0.729 | 1.18
Nc1cnn(-c2ccccc2)c(=O)c1Cl [Chloridazon] | 0.928 | 0.982 | 0.916 | 1.1 | 1.34
